# “And” between values parts separate entries of the source, which are not always exact repeats. Equal entries are not always repeated. Records with an inconclusive call do not appear. A call without a number means that no potency is given here. The source made the active and inactive calls. Calls follow the shape of the dose curve; as a rule, active = well fitted curve in the direction sought with a large enough effect in the repeat runs; inconclusive = weak or mixed curves; inactive = no such curve, though single readings can be large; an effect the other way counts as inactive or inconclusive.
# Molecular target: Voltage-gated inwardly rectifying potassium channel KCNH2 (Homo sapiens) (UniProt Q12809)
# Sequence (Q12809 whole entry, looked up): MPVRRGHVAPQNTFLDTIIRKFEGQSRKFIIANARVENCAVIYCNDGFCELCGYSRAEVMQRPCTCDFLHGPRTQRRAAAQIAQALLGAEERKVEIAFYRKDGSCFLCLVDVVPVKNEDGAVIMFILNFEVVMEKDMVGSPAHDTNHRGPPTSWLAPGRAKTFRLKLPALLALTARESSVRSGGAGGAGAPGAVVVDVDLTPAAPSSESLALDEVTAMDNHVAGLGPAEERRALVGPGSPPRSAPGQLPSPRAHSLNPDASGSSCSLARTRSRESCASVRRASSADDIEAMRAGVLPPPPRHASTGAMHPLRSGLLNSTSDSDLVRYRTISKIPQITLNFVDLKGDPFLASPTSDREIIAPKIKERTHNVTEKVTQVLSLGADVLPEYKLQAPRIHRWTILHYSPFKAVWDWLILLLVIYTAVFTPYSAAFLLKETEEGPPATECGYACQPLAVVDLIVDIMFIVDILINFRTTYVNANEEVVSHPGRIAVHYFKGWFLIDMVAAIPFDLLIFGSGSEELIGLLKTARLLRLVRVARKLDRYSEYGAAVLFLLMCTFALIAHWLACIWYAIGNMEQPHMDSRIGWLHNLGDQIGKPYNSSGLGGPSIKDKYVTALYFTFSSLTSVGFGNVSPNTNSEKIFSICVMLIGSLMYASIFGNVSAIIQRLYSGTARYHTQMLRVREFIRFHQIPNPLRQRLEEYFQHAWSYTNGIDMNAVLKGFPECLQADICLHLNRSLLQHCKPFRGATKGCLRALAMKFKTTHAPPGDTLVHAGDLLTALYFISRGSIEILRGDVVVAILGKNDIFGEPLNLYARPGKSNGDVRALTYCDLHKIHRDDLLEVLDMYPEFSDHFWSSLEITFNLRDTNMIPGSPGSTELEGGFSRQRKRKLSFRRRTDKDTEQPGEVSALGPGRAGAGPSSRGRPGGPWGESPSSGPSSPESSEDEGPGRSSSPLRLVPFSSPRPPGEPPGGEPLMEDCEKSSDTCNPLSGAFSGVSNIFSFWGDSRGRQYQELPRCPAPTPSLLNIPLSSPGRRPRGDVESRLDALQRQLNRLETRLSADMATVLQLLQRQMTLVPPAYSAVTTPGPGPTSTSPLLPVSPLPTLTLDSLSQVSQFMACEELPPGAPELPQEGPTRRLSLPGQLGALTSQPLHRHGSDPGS
# Assay: Human Ether-a-go-go-Related Gene (hERG) channel small molecule antagonists: fluorescence cell-based qHTS assay (AID 1671200);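 also: hERG-expressing U2OS cells given a thallium stimulus after FluxOR II dye loading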
# Details: hERG-U2OS cells, FluxOR thallium flux fluorescence; series mostly up to 76.8 µM
# Summary of the method: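 In this thallium-flux screen, overnight-cultured U2OS cells bearing the channel are dye-loaded in darkness for an hour, rested 10 min at room temperature, and then monitored kinetically at 480/540 nm for two minutes post-stimulus.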
# Also: nearly all actives have a fitted effect of over 50% in size.
row,Compound,Potency
1,O=NN1CCCCCC1,inactive
2,C=CCCl,inactive
3,IC(I)=C(I)I,inactive
4,CC1(C)[C@H](C=C(Cl)Cl)[C@@H]1C(=O)O[C@@H](C#N)c1cccc(Oc2ccccc2)c1,inactive
5,C=CC(=O)OC(C)(C)C,inactive
6,CCOP(=S)(OCC)Oc1nc(Cl)c(Cl)cc1Cl,inactive

# Molecular target: Cytochrome P450 3A4 (Homo sapiens) (UniProt P08684)
# Sequence (P08684 whole entry, looked up): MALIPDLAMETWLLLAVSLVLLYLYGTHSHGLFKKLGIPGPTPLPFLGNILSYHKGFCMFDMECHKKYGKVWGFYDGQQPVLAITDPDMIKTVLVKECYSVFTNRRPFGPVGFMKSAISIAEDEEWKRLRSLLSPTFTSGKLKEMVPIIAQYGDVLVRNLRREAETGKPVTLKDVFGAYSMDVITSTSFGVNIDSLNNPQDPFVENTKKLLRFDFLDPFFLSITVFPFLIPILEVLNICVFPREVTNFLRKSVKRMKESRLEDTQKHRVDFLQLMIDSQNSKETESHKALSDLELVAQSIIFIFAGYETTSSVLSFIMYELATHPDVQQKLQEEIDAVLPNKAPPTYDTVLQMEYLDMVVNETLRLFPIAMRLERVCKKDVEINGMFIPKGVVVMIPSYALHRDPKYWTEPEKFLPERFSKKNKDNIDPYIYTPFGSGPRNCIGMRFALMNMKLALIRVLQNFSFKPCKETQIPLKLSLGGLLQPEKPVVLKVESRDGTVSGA
# Assay: Cytochrome P450 Family 3 Subfamily A Member 4 (CYP3A4) small molecule antagonists: luciferase reporter qHTS assay (AID 1671201); also: potency is read from the fitted curve at half-maximal effect
# Details: P450-Glo CYP3A4 enzyme, luciferin luminescence, 1 h; series mostly up to 115 µM
# Summary of the method: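 CYP3A4 activity was followed with a P450-Glo proluciferin substrate. Test compounds in DMSO were preincubated 10 min; NADPH regeneration then ran 1 h, and light output was read 20 min after detection reagent.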
row,Compound,Potency
1,CNC(C)Cc1ccccc1OC (stereo unspecified),inactive
2,COC(=O)C(C)N(C(=O)Cc1ccccc1)c1c(C)cccc1C (stereo unspecified),inactive
3,CCCCNP(N)(N)=S,inactive
4,COC(=O)C(Br)CBr (stereo unspecified),inactive
5,Cc1ccc2ccccc2c1,inactive
6,COC(C)(C)CCC[C@H](C)C/C=C/C(C)=C/C(=O)OC(C)C,20 µM (active)
7,COC(N)=O,inactive
8,CCCC(=O)Cl,inactive
9,NC(=O)CI,inactive
10,CCBr,inactive
11,NNC(=O)c1cccnc1,2.53 µM (active)
12,Cc1cc(=O)[nH]o1,inactive
13,N#CCc1ccccc1,inactive
14,CC(Cl)Cl,inactive
15,CCCN(CCCl)c1c([N+](=O)[O-])cc(C(F)(F)F)cc1[N+](=O)[O-],22.4 µM (active)
16,COc1cc(CC(C)N)cc2c1OCO2 (stereo unspecified),inactive
17,CCOP(=O)(OCC)SCCSCC,inactive
18,CCCCCCC#N,inactive
19,NC(=O)C(Cl)(Cl)Cl,inactive
20,Brc1ccc(Oc2ccccc2)cc1,inactive
21,CCOP(O)OCC,inactive
22,O=C(NC(=O)c1c(F)cccc1F)Nc1cc(Cl)c(Oc2ncc(C(F)(F)F)cc2Cl)c(Cl)c1,inactive
23,C=CCC1([C@H](C)CCC)C(=O)NC(=O)NC1=O,31.4 µM (active)
24,CCCCCCCCCCOC(=O)c1ccccc1C(=O)OCCCCCCCCCC,inactive
25,O=NN1CCCCCC1,inactive
26,C=CCCl,inactive
27,IC(I)=C(I)I,inactive
28,CC1(C)[C@H](C=C(Cl)Cl)[C@@H]1C(=O)O[C@@H](C#N)c1cccc(Oc2ccccc2)c1,inactive
29,C=CC(=O)OC(C)(C)C,inactive
30,CCOP(=S)(OCC)Oc1nc(Cl)c(Cl)cc1Cl,1.13 µM (active) and 2 µM (active)

# Reference: PubChem BioAssay (Tox21)
